# Shown are actives, neighbours in structure and some others; about 2.4% of the full set was active somewhere.
# AmpC inh no det: AmpC beta-lactamase inhibition, detergent-free assay; AID 585; Potency, µM (highest dose often 28.7 µM), inactives show at the top dose activity change, negative = inhibition; 1.8% of 71,000 active; AmpC nitrocefin hydrolysis, absorbance 480 nm, no detergent; note: % of control where 0% means no effect
# Target sequence (P00811 whole entry, looked up): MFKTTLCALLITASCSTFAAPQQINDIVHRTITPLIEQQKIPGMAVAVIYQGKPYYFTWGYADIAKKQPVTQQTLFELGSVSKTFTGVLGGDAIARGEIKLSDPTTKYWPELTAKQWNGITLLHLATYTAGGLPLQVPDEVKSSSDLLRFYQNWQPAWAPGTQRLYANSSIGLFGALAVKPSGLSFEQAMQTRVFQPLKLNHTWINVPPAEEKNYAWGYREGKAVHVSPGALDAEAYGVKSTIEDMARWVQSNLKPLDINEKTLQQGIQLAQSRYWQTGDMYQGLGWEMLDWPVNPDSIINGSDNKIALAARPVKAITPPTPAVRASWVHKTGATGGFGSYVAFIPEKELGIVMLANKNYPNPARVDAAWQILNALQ
#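 Enzyme, pH 7.0 phosphate. Compound titrations were pre-incubated with AmpC for 15 min at room temperature before nitrocefin (stock 800 uM) addition; product formation was recorded at 480 nm every 20 s for 4 min.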
# LT uptake inh: anthrax lethal toxin internalization inhibition; AID 912; Potency, µM (doses to about 40 µM), for inactives: at the highest dose activity change, negative = inhibition, actives largely listed as inhibitors; Cells, anthrax lethal toxin internalization, FRET ratio (460/530); 0.67% of 70,000 active; note: % is set by controls: 0 for no effect and ±100 for the full control effect; nearly all actives have a fitted effect of over 50% in size
# Prx2 Sm inh: blocks S. mansoni peroxiredoxin 2 enzymatic activity | S. mansoni Prx2 activity coupled to TGR/GSH (TGR is thioredoxin glutathione reductase), NADPH fluorescence loss, qHTS | Potency, µM | 0.07% of 65,000 active | AID 448
#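 Prx2 activity was followed as the loss of NADPH fluorescence (ex 365/em 450 nm), read every 30 sec for 8 min after H2O2 start. The enzyme mix (50 nM Prx2, 25 nM TGR, GSH, NADPH; pH 7.4 phosphate buffer) was incubated with compound for 15 min at room temperature first.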
# AmpC inh det: blocks E. coli AmpC beta-lactamase in presence of detergent; P00811; 0.09% of 71,000 active; purified AmpC, nitrocefin hydrolysis with detergent; Potency, µM (highest dose often 28.7 µM), for inactives: top-dose activity change, negative = inhibition; active = well fitted curve in the direction sought with a large enough effect; inconclusive = small, poorly fitted or top-dose-only effect; note: % is set by controls: 0 for no effect and ±100 for the full control effect
#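 E. coli AmpC (5.3 nM) in 20 mM phosphate pH 7.0 with 0.01% Triton X-100, preincubated 15 min RT with compound; nitrocefin (2 uL of 800 uM stock) hydrolysis followed by 480 nm absorbance every 20 s over 4 min.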
# The depositor's hits bear a star; ? = inconclusive; . = no result shown; ! = not active in a repeat; [ ] = remark or other dose. Unless noted, calls come from the whole dose curve. Potency is the fitted concentration of half-maximal effect.
SMILES,AmpC inh no det,LT uptake inh,Prx2 Sm inh,AmpC inh det
O=C(Nc1cc[c]([Sb](=[O])([OH])[OH])cc1)c1ccccc1,3.2µM*[single pt active],-3%[8 µM],>57,-3%[5.75 µM]
CN(C)CCNC(=O)c1ccc(CS(=O)(=O)c2c(Cl)cccc2Cl)o1,10%,-22%,>57,4%
COc1ccc(NC(=O)NCCN2C(=O)C3C4C=CC(C4)C3C2=O)cc1 (stereo not drawn),2.5µM*[single pt active],9%,>57,12%
COc1ccc(CNC(=O)Nc2cccs2)cc1OC,-7%,-21%,>57,-4%
Oc1c(Cl)cc(Cl)cc1Sc1cc(Cl)cc(Cl)c1O,?,3.2µM*,.,6%
NC(=O)c1cccc2c1C(=O)N(C1CCCCC1)C2,4µM*[single pt active],-7%,>57,13%
Clc1cccc(-c2nc(-c3ccccn3)no2)c1,11%,-4%,>57,-1%
COc1cccc(NS(=O)(=O)c2nc3nc(C)cc(C)n3n2)c1,4µM*[single pt active],1%,>57,13%
Cc1cc(C)n(-c2cc(N3CCOCC3)nc(-c3ccccc3)n2)n1,126%,-2%,>57,1%
O=C(c1cnn2ccccc12)N(Cc1ccco1)C1CCCC1,4µM*[single pt active],0%,>57,10%
N#CC1=C2SCN(Cc3ccco3)CN2C(=O)CC1c1c(F)cccc1Cl (stereo not drawn),4µM*[single pt active],-11%,>57,10%
CSc1nnc(Cn2c(=O)sc3ccccc32)n1C,4µM*[single pt active],-12%,>57,12%
CC1CCN(C(=O)Cn2c(=O)oc3ccccc32)CC1,-5%,2%,>57,-1%
Cc1oc2c(O)c(O)ccc2c(=O)c1-c1cnn(-c2ccccc2)c1,-7%,7.9µM*,.,3%
O=C(NCCN1CCN(C(=O)NC2CCCCC2)CC1)NC1CCCCC1,12%,-4%,>57,-6%
O=C(c1ccc(CS(=O)(=O)c2ccc(Br)cc2)o1)N1CCCCCC1,3.2µM*[single pt active],?,>57,7%
Cc1ccc(NC(=O)NCCN2C(=O)C3C4C=CC(C4)C3C2=O)cc1 (stereo not drawn),4µM*[single pt active],3%,>57,10%
CC1(C)S[C@@H]2[C@H](NC(=O)[C@@H](N)c3ccc(O)cc3)C(=O)N2[C@H]1C(=O)O,1.3µM*,2%[3.58 µM],>57,0.32µM*
COc1ccccc1NC(=O)Cn1cnc2c(cnn2-c2ccccc2)c1=O,17%,0%,>57,2%
COc1ccc(Nc2cc(C(=O)NCCCN3CCN(C)CC3)c3ccccc3n2)c(OC)c1,65%,-10%,>57,-5%
CN(C)S(=O)(=O)c1ccc(-c2ccccc2)cc1,-4%,7.9µM*,.,8%
CO[C@@H]([CH2][Hg])CN1C(=O)c2ccccc2S1(=O)=O.Cn1c(=O)c2nc[nH]c2n(C)c1=O,-15%[5.75 µM],?,1.3*,-3%[5.75 µM]
O=c1oc2ccccc2n1Cc1ccccc1Cl,4µM*,?,>57,14%
COc1cccc(C2=NOC(C(=O)N3CCN(C(=O)c4ccco4)CC3)C2)c1 (stereo not drawn),2.5µM*[single pt active],4%,>57,19%
Cc1nc2ccc(S(=O)(=O)NC(C(=O)NC3CCCC3)C(C)C)cc2s1 (stereo not drawn),4µM*[single pt active],5%,>57,7%
SMILES,AmpC inh no det,LT uptake inh,Prx2 Sm inh,AmpC inh det
CCOC(=O)c1nnn(-c2nn3nnnc3c3ccccc23)c1C,0%,-13%,>57,18%
O=C(CCOc1ccccc1)OCC(=O)c1cc2ccccc2o1,0.63µM*,-5%,>57,-3%
CN(C)S(=O)(=O)c1ccc(Oc2ccccc2)cc1,3%,.,>57,0%
CC1CCN(C(=O)CN2C(=O)C(=O)c3ccccc32)CC1,4µM*[single pt active],6%,>57,10%
O=C1c2ccccc2S(=O)(=O)N1CC(O)COc1ccc(Br)cc1 (stereo not drawn),13%,-25%,.,6%
O=C(Nc1nccs1)C1CCN(S(=O)(=O)c2cccnc2)CC1,-6%,0%,>57,10%
O=C(COC(=O)c1ccccn1)Nc1ncc(C(F)(F)F)cc1Cl,2%,-5%,>57,11%
CC(=O)Nc1ccc(S(=O)(=O)Nc2nccc(C3Cc4ccccc4C(=O)O3)n2)cc1 (stereo not drawn),-2%,-7%,>57,-2%
COCCN1CN(S(=O)(=O)c2ccccc2)c2nc3ccccc3nc21,41%,3%,>57,-3%
c1ccc2cc3c(cc2c1)-c1cccc2cccc-3c12,1%,?,.,10%
CCC(C)[C@@H](NC(=O)OC(C)(C)C)c1nnc(S(=O)(=O)Cc2cccc(C)c2)o1 (stereo partly drawn),7.9µM*,?,>57,4µM*
CCOC(=O)C1=C(C)N=c2s/c(=C\c3cccn3C)c(=O)n2C1c1cccc(OC)c1OC (stereo not drawn),33%,?,.,10%
COc1ccc(NC(=O)CCCC2=NS(=O)(=O)c3ccccc3N2)cc1,4µM*[single pt active],5%,>57,13%
CCCn1c(C)c(C(=O)c2ccc3ccccc3c2)c2ccccc21,19%,13µM*,>26,-5%
COc1ccc(S(=O)(=O)Cc2ccc(C(=O)NCCc3ccc(S(N)(=O)=O)cc3)o2)cc1,-4%,-11%,>57,11%
CCCn1c(-c2ccc(F)cc2)nc2c(N(C)CCN(C)C)nc(C)nc21,39%,-16%,.,13%
O=C=Nc1ccc(Cc2ccc(N=C=O)cc2)cc1 (tested in a mixture with another compound),-10%[5.75 µM],-7%[8 µM],>57,-4%[5.75 µM]
COc1cccc(OC)c1C(=O)Nc1ccc(NC(=O)c2ccco2)cc1,4%,-12%,>57,-3%
COc1cccc(C(c2nnnn2CCc2ccccc2)N2CCN(c3ccccc3)CC2)c1OC (stereo not drawn),54%,?,>57,0%
O=C(Nc1ccc2c(c1)OCCO2)C1CCCN(S(=O)(=O)c2cccnc2)C1 (stereo not drawn),4µM*[single pt active],?,>57,12%
Cc1nc2c(s1)sc1ccccc12,-4%,-4%,>57,1%
Cc1cc(C(=O)CSc2nc3ccccc3[nH]2)c(C)n1C,-2%,-8%,>57,-3%
Cc1oc(-c2ccccc2F)nc1CN1CCC(C(=O)NC2CCCCCCC2)CC1,99%,7%,>57,11%
Cc1ccc2c(CC(=O)Nc3sccc3C(N)=O)coc2c1,13µM*[single pt active],-12%,>57,-2%
CN1CCN(Cc2cc(COCc3ccccc3)c3cccnc3c2O)CC1,63%,-9%,>57,2%
SMILES,AmpC inh no det,LT uptake inh,Prx2 Sm inh,AmpC inh det
O=C=Nc1ccc(Cl)c(Cl)c1,?,16µM*,.,13%
CC(C)(C)OC(=O)N[C@@H](Cc1ccccc1)c1nnc(S(=O)(=O)Cc2ccccc2)o1,3.2µM*,7.9µM*,.,13µM*
CC(=O)Oc1ccc(C(c2ccc(OC(C)=O)cc2)c2ccccn2)cc1,57%,0.16µM*,>57,12%
Cc1ccc(C2CC(=O)N3CN(c4ccc(Br)cc4)CSC3=C2C#N)o1 (stereo not drawn),13µM*[single pt active],?,>57,-6%
NC(=NCCCCCCN=C(N)/N=C(\N)Nc1ccc(Cl)cc1)/N=C(\N)Nc1ccc(Cl)cc1,2.5µM*,?,>57,1%
Cc1cc(C)nc(SCC(=O)Nc2cc(C)on2)n1,14%,-11%,.,6%
Cc1ccc(S(=O)(=O)Cc2ccc(C(=O)N3CCN(Cc4ccccc4)CC3)o2)cc1,100%,-19%,>57,13%

# Screening data as filed in PubChem.
